# Compound activity deposited in PubChem by several laboratories.
# The list is not random: actives were taken first. Their share in the collection is about 2.6%.
# ABHD5-PLIN5 inh: inhibitors of human ABHD5-perilipin-5 interaction. Split G. princeps luciferase complementation, luminescence, 4 h. inhibition, % at 4 µM. 360,000 tested, 0.78% active. AID 602281;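 active means inhibition above the mean inhibition across every tested compound plus 3 SD, cut at about 22% in these data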
# PfM18AAP inh-1: blocks P. falciparum M18 aspartyl aminopeptidase; inhibition, % at 7.35 µM; AID 1822; 290,000 tested, 1.2% active; recombinant PfM18AAP, H-Glu-NHMec fluorogenic cleavage;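 active means inhibition above the campaign mean inhibition over all tested compounds plus 3 SD, cut at about 28% in these data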
# Granule exo inh: blocks lytic granule exocytosis. 360,000 tested, 0.66% active. AID 651702. TALL-104 LAMP-1 surface exposure, flow cytometry; cells stimulated with thapsigargin and PMA. inhibition, % at 10 µM;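 active means inhibition above about 55%, limit read from the data; inconclusive means no clear call, values can overlap the other calls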
# Rce1 inh: blocks yeast Ras-converting enzyme. yeast membranes, quenched prenylated peptide cleavage fluorescence. calls only. Q03530. 290,000 tested, 0.27% active;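 active means fall in fluorescence gain of 50% or more versus controls, with final raw signal at or below 3038400; inconclusive means same 50% fall but final raw signal above 3038400; inactive means fall in fluorescence gain under 50%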
# Target sequence (Q03530 whole entry, looked up): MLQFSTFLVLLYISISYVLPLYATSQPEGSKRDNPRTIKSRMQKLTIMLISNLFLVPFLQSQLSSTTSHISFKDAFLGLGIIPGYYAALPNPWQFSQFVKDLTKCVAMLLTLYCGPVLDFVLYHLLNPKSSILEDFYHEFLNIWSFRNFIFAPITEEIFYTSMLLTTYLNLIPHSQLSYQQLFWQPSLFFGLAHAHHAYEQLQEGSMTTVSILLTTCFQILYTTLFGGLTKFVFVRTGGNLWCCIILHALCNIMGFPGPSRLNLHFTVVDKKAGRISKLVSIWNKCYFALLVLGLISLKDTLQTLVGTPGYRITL
# Platelet DG rel: platelet dense granule release activity. human platelet-rich plasma, SFLLRN dense granule ATP release, luminescence. inhibition, %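 (compounds screened at 7.5 µM in platelet-rich plasma)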. 300,000 tested, 0.22% active;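 active means mean replicate score, as percent of positive control, at or above 50; inconclusive means mean below 50 but at least one replicate at or above 50; inactive means mean and every replicate below 50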
# PfM18AAP inh-2: PfM18AAP inhibition, confirmation. inhibition, % at 7.35 µM. shares compounds with PfM18AAP inh-1. recombinant PfM18AAP, H-Glu-NHMec fluorogenic cleavage. 2,400 tested, 28% active;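 active means mean inhibition over replicate wells above the hit cutoff set for the earlier primary screen, cut at about 29% in these data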
# CTSL1 counter: counter-screen for PFM18AAP inhibitors: confirmation of human cathepsin L inhibitors | shares compounds with PfM18AAP inh-1 | purified cathepsin L1, Z-Leu-Arg-MCA fluorescence | inhibition, % at 5.96 µM | 2,400 tested, under 10 active;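 active means average inhibition across replicates above the hit cutoff set in the earlier primary screen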
# Target sequence (P07711 whole entry, looked up): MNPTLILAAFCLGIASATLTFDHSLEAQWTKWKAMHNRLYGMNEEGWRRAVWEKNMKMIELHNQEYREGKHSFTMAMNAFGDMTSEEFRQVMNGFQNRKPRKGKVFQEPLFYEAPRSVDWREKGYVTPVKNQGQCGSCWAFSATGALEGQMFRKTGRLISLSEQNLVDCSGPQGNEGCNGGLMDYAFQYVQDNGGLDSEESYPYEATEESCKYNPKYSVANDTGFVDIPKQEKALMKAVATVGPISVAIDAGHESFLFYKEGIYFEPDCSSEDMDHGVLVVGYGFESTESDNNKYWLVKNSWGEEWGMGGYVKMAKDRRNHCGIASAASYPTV
# Numbers stand for hits; – = inactive; ? = inconclusive; · = not tested or not shown.
SMILES,ABHD5-PLIN5 inh,PfM18AAP inh-1,Granule exo inh,Rce1 inh,Platelet DG rel,PfM18AAP inh-2,CTSL1 counter
COC(=O)/C=c1\sc2ncnn2c1=O,–,38.4,–,–,–,–,–
O=C(CSc1nccn(-c2ccc(F)c(F)c2)c1=O)NC1CCCC1,–,·,–,–,–,·,·
COc1ccc(CCN(C)c2ncnc3sccc23)cc1OC,–,–,–,–,–,·,·
COc1ccc(Cl)cc1NC(=O)CN(C)C1CCS(=O)(=O)C1 (configuration not stated),–,·,–,·,·,·,·
CCC(NC(=O)Nc1ccc(O)cc1)(C(F)(F)F)C(F)(F)F,–,39.2,–,·,·,–,–
Cc1ccccc1-n1c(=O)c2ccccc2n2c(=O)[nH]nc12,–,–,–,–,–,·,·
CCC(C)(C(=O)NC1CCCCC1)N(CC1CCCO1)C(=O)CNC(=O)c1ccccc1 (configuration not stated),–,35.1,–,–,–,–,–
COc1ccc(N2C(=O)C(CC(=O)Nc3ccc(Cl)cc3)N(NC(=O)c3cccc(F)c3)C2=S)cc1 (configuration not stated),–,–,–,–,–,·,·
O=C(Cc1ccccc1F)Nc1cc(S(=O)(=O)N2CCCC2)ccc1Cl,–,·,–,·,·,·,·
COc1ccc(C2C(C(C)=O)=C(O)C(=O)N2c2nc3ccccc3s2)cc1OC (configuration not stated),–,34,–,–,–,–,–
N#Cc1ccc(C(=O)Nn2cnnc2)cc1,–,45.0,–,–,–,–,–
COc1cc(/C=C/C(=O)c2c(O)cc(C)oc2=O)cc(OC)c1O,–,42,–,–,–,–,–
NNc1nc2ccc(F)cc2s1,–,37.4,–,–,–,29.3,–
Cc1ccc(-n2c(N)c(C(=O)N3CCN(C)CC3)sc2=S)cc1,–,58.7,–,–,–,–,–
CCC(C)OC(=O)C1=C(C)NC2=C(C(=O)C(C(=O)OC)C(C)C2)C1c1ccc(N(C)C)cc1 (configuration not stated),–,–,–,–,–,·,·
COCCCn1c(=O)c2ccccc2n(Cc2ccccc2)c1=O,–,–,–,–,–,·,·
CN(C)c1ccc(/C=N/NC(=O)CNC(=O)/C=C/c2ccccc2)cc1,–,–,–,–,–,·,·
O=C(Nc1cccc(Cl)c1)N(CCN1CCOCC1)Cc1ccccc1F,–,71.4,–,–,–,–,–
O=S1(=O)CC2N=C(N(Cc3ccc(F)cc3Cl)c3ccccc3F)SC2C1 (configuration not stated),–,–,–,–,–,·,·
CCOc1ccc(Nc2ccnc3cc(Cl)ccc23)cc1,–,–,–,–,–,·,·
CSC1=NS(=O)(=O)c2c(C)nn(C)c2S1,–,57,–,–,–,–,–
Cc1ccc(S(=O)(=O)N2CC=C(c3ccc(F)cc3)CC2)cc1,–,75.8,–,–,–,–,–
Cc1ccc(S(=O)(=O)Nc2cc(Cl)c(O)c3ncccc23)cc1,–,39,–,–,–,–,–
NC(=S)N=Nc1c(O)n(Cc2ccc(Br)cc2)c2ccccc12,–,–,–,–,–,·,·
O=C(c1ccc(-c2ccc([N+](=O)[O-])cc2)o1)N1CCCC(C(F)(F)F)C1 (configuration not stated),–,·,–,–,–,·,·
SMILES,ABHD5-PLIN5 inh,PfM18AAP inh-1,Granule exo inh,Rce1 inh,Platelet DG rel,PfM18AAP inh-2,CTSL1 counter
O=C(NNC(=O)c1ccc[nH]1)Nc1cccc(C(F)(F)F)c1,–,52.6,–,–,–,–,–
Cc1cccc(-n2c(=O)c3ccccc3n3c(=S)[nH]nc23)c1C,–,40.2,–,–,–,–,–
Cc1cc2nc3c(=O)[nH]c(=O)[nH]c3nc2c([N+](=O)[O-])c1N,–,32,–,·,·,–,–
CCCNCc1cc(Br)ccc1OCC(=O)NCCc1ccccc1,–,–,–,–,–,·,·
CCCCc1cn(C[C@H]2CC[C@@H]([C@@H]3CC[C@H](Cn4cc(CCCC)nn4)O3)O2)nn1,–,–,–,–,–,·,·
COc1ccc(N(Cc2ccccc2)S(=O)(=O)c2cc(C(=O)O)ccc2Cl)cc1,–,–,–,–,–,·,·
O=C(NN1CC(=O)N(c2cc(Cl)cc(Cl)c2)CC1=O)c1sccc1Cl,–,–,–,–,–,·,·
COc1cccc(-n2c(=O)c3ccccc3n3c(=S)[nH]nc23)c1,–,36.0,–,–,–,–,–
O=[N+]([O-])c1ccc(N/N=C/c2ccc(OCc3cccc4ccccc34)cc2)nc1,–,44.8,–,–,–,–,–
O=[n+]1cc(-c2ccccc2)n([O-])c2c1CCCCC2,–,–,–,–,–,·,·
CCC1(CC)Cc2ccccc2C(=C(C#N)C#N)N1,–,–,–,–,–,·,·
CCOC(=O)c1c(NC(=O)OC)sc(C(=O)N(CC)CC)c1C,–,33,–,–,·,–,–
CC(=S)/C=C1\Sc2ccccc2N1C,–,37.0,–,–,–,–,–
COc1cc(CNc2ccc(CNc3ncn[nH]3)cc2)cc(Cl)c1OCc1ccccc1,–,34,–,–,–,–,–
Cc1ccccc1S(=O)(=O)NC1=NCCCCC1,–,–,–,–,–,·,·
Cn1cc(P(=O)(N2CCOCC2)N2CCOCC2)cc1P(=S)(N1CCOCC1)N1CCOCC1,–,37,–,–,–,–,–
COc1ccccc1NC(=O)COC(=O)c1c(C)nn(-c2ccccc2)c1C,–,·,–,·,·,·,·
Cc1ccc(Cn2c(CN3CC(C)OC(C)C3)nc3c2c(=O)n(C)c(=O)n3C)cc1 (configuration not stated),–,–,–,–,–,·,·
CCOC(=O)C1(Cc2cccc(OC)c2)CCN(Cc2ccc(OC)c(O)c2)CC1,–,–,–,–,–,·,·
O=c1ccn(Cc2ccccc2)c2ccccc12,–,·,–,–,–,·,·
Oc1c(Br)cccc1/C=N/c1ncn[nH]1,–,62.6,–,–,–,55.1,–
CSc1cccc(N/C(=N/S(=O)(=O)c2ccccc2)NN)c1,–,37.6,–,–,–,–,–
COc1ccc(NC2=CC(=O)CC(C)(C)C2)cc1OC,–,–,–,·,–,·,·
Cc1ccc([N+](=O)[O-])cc1S(=O)(=O)Nc1ccc(O)c(Sc2ncn[nH]2)c1,–,53.9,–,–,–,38.2,–
C/C(=N\Nc1ccc(C(=O)O)cc1)c1ccc(Br)cc1,–,31.7,–,–,–,–,–
SMILES,ABHD5-PLIN5 inh,PfM18AAP inh-1,Granule exo inh,Rce1 inh,Platelet DG rel,PfM18AAP inh-2,CTSL1 counter
CN=CC1=C(O)c2ccccc2C1=O,–,–,–,–,–,·,·
C=C[C@@]1(C)CC(=O)[C@]2(O)[C@@]3(C)[C@@H](O)CCC(C)(C)[C@@H]3[C@H](OC(C)=O)[C@H](O)[C@@]2(C)O1,–,·,–,–,?,·,·
O=C(CN1C(=O)c2ccccc2S1(=O)=O)c1ccc(O)c(O)c1,–,47,–,–,–,35,–
COc1cccc2sc3ccc(NCCC4CCCN4C)cc3c(=O)c12 (configuration not stated),–,33.0,–,–,–,–,–
O=C(NCc1ccncc1)C1Cc2c(-c3ccccc3Oc3ccccc3)ccnc2O1 (configuration not stated),–,·,–,·,·,·,·
Cc1ccc(C(=O)Nn2cnnc2)cc1Cl,–,47.1,–,–,–,33.1,–
COc1ccccc1N(C(=O)c1snc(C(N)=O)c1N)C(C(=O)NCc1ccccc1)c1ccc(O)cc1 (configuration not stated),–,–,–,–,–,·,·
